Assay outcomes as filed in PubChem.
Compounds with a hit are over-represented: about 4% of the library has one in this group of screens.
Mdm2 MdmX PPI = inhibitors of human Mdm2/MdmX interaction; O15151+Q00987; SaOS-2 split-luciferase Mdm2/MdmX complementation, luminescence; inhibition, % at 8 µM; 3% of 330,000 active;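 active = inhibition of at least 50% at 8 µM in the primary screen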
Target sequence (O15151 whole entry, looked up): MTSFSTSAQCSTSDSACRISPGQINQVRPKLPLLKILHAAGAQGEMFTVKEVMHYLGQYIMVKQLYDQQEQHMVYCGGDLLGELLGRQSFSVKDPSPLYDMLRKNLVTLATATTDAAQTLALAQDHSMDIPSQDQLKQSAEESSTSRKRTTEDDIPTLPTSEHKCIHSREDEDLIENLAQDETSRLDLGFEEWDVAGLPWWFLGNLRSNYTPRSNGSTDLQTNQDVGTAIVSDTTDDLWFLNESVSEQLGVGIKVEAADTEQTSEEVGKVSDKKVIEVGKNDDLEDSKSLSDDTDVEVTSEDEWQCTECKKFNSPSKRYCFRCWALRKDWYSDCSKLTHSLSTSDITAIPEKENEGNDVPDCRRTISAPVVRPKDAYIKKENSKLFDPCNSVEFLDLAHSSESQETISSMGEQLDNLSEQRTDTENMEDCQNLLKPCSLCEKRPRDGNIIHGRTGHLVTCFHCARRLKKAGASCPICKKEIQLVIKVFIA
Target sequence (Q00987 whole entry, looked up): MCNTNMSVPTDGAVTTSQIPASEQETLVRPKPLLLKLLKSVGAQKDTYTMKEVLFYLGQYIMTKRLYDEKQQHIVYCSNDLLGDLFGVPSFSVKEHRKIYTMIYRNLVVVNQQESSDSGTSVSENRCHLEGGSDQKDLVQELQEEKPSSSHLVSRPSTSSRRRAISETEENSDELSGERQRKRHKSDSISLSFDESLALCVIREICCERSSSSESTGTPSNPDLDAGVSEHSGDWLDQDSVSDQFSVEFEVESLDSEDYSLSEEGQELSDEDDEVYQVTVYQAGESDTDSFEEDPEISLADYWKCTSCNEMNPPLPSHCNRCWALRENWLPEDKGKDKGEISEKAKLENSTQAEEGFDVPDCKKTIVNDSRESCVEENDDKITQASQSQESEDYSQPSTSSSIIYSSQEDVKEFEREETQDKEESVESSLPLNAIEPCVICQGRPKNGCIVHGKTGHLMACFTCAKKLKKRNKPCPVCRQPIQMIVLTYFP
Gli-Sufu antag = antagonists of Gli-Sufu signaling; Sufu-KO-LIGHT fibroblasts, Gli luciferase reporter luminescence; 0.74% of 340,000 active; inhibition, % at 5 µM;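 active = inhibition above about 55%, limit read from the data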
Beta apoptosis = blocks beta cell apoptosis | INS-1E cytokine-induced death, ATP luminescence, 48 h; percent of positive-control rescue, neutral wells zero | protection from apoptosis, % (no concentration beside the values) | 0.8% of 300,000 active | AID 435005;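 active = Every replicate reaches about 75%, or at least half do and their mean reaches it too, limit read from the data; inconclusive = At least half of replicates reach the limit but their mean does not; inactive = Under half of replicates reach the limit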;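 note: higher means more ATP so stronger rescue from cytokine killing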
PAX8 inh HTS = PAX8 transcriptional activity inhibition; 1.2% of 360,000 active; RMG-I TPO-luciferase reporter, SteadyGlo, 24 h; inhibition, % at 12.6 µM;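 active = mean replicate inhibition at least 60% with every replicate also reaching 60%; inconclusive = only one of the two criteria is met; inactive = mean below 60% and not all replicates reaching 60%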;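 note: luciferase light reporting Pax8 driven TPO promoter activity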
Shn3 3UTR inh = reduces Shn3 3'UTR luciferase signal in osteoblasts | Clone20 osteoblast Shn3 3'UTR firefly luciferase, 24 h | inhibition, % at 12.5 µM | AID 588674 | 0.52% of 360,000 active;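 active = mean inhibition of at least 75% with every replicate also reaching 75%; inconclusive = mean inhibition at least 75% but some replicate below; inactive = mean inhibition below 75%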
CSC inhib = blocks cancer stem cells | cancer stem cell-like cells viability, luminescence | inhibition, % at 7.5 µM | 1.1% of 300,000 active | AID 2717; in the data active = inhibition above about 75%; inconclusive = no clear call, values can overlap the other calls; tested in HMLE shEcad cells
Large screens that a line does not name were inactive; ! = not active in a repeat.

O=C(NCC[C@H]1CC[C@@H](NS(=O)(=O)c2cccc(F)c2)[C@@H](CO)O1)C1CC1	none (no result: Mdm2 MdmX PPI, Gli-Sufu antag, Beta apoptosis, Shn3 3UTR inh, CSC inhib)
C/C(O)=C(\C#N)c1nc2ccccc2[nH]1	none (no result: PAX8 inh HTS)
CCN(Cc1ccccc1)C(c1ccc(C(F)(F)F)cc1)c1nnnn1C(C)(C)C (stereo not drawn)	Beta apoptosis 106 (no result: PAX8 inh HTS)
O=C(Nc1ccc(F)cc1)N[C@H]1CC[C@H](CCNC(=O)c2cc(Cl)cc(Cl)c2)O[C@H]1CO	PAX8 inh HTS 86.9 (no result: Mdm2 MdmX PPI, Gli-Sufu antag, Beta apoptosis, Shn3 3UTR inh, CSC inhib)
CCC(=O)NC[C@@H]1[C@@H](c2ccccc2)[C@@H](CO)N1C(=O)C1CC1	none (no result: Mdm2 MdmX PPI, Gli-Sufu antag, Beta apoptosis, Shn3 3UTR inh, CSC inhib)
CN(C)CCOc1ccc(C(C)(C)c2ccccc2)cc1	CSC inhib 146
CCCc1[nH]c2ccc(C#N)cc2c1CCC	CSC inhib 82.0
COc1cc2c(cc1OC)-c1c(OC)c(OC)cc3ccnc(c13)C2=O	Beta apoptosis 112.3
O=C(CCCCCn1c(=S)[nH]c2ccc(N3CCOCC3)cc2c1=O)NCc1ccc2c(c1)OCO2	none
C/C(=N\NC(=O)c1cccc(Cl)c1)C1C(=O)c2ccccc2C1=O	CSC inhib 92.6 (no result: PAX8 inh HTS)
NC(=S)NN=Cc1nccc2ccccc12	Gli-Sufu antag 65 (no result: Mdm2 MdmX PPI, Beta apoptosis, CSC inhib)
O=C1C=CC(=O)N1CCCCCCCCCCN1C(=O)C=CC1=O	PAX8 inh HTS 68, Shn3 3UTR inh 93 (no result: Mdm2 MdmX PPI, Beta apoptosis, CSC inhib)
CN(C)C(=O)c1cccc(-c2cccc(-c3nc(C(=O)N4CCOCC4)cc4c3[C@@H](CCO)N([S@](=O)C(C)(C)C)C4)c2)c1	none (no result: Mdm2 MdmX PPI, Gli-Sufu antag, Beta apoptosis, Shn3 3UTR inh, CSC inhib)
C=C(NC(=O)C(=C)NC(=O)c1csc(C2=NC3c4csc(n4)C4NC(=O)c5csc(n5)C(C(C)(O)C(C)O)NC(=O)C5CSC(=N5)/C(=C/C)NC(=O)C(C(C)O)NC(=O)c5csc(n5)C3(CC2)NC(=O)C(C)NC(=O)C(=C)NC(=O)C(=C)NC(=O)C(C(C)C)NC2C=Cc3c(C(C)O)cc(nc3C2O)C(=O)OC4C)n1)C(N)=O (stereo not drawn)	Gli-Sufu antag 65.7, Shn3 3UTR inh 85.5 (no result: Mdm2 MdmX PPI, Beta apoptosis, CSC inhib)
c1ccc(CN2CCN(Cc3c[nH]c4ccccc34)CC2)cc1	Beta apoptosis 87
CN1CCN(C(=O)C[C@H]2C=C[C@H](NC(=O)c3ccc4c(c3)OCO4)[C@H](CO)O2)CC1	none (no result: Mdm2 MdmX PPI, Gli-Sufu antag, Beta apoptosis, Shn3 3UTR inh, CSC inhib)
O=c1c2ccccc2cnn1-c1nc2ccccc2[nH]1	Gli-Sufu antag 81.2, PAX8 inh HTS 113.5, Shn3 3UTR inh 87.6 (no result: Mdm2 MdmX PPI, Beta apoptosis, CSC inhib)
O=[N+]([O-])c1cccnc1Oc1cc(Cl)c(Cl)cc1Cl	none (no result: Mdm2 MdmX PPI, Gli-Sufu antag, Beta apoptosis, CSC inhib)
COc1ccc(C)cc1N=Nc1ccc(O)c2ncccc12	Shn3 3UTR inh 90 (no result: Mdm2 MdmX PPI, Beta apoptosis, CSC inhib)
COc1ccc(S(=O)(=O)Nc2ccc3c(c2)C(=O)N([C@H](C)CO)C[C@H](C)[C@@H](CN(C)Cc2ccc(C(F)(F)F)cc2)OCCCC[C@H](C)O3)cc1	PAX8 inh HTS 104.2 (no result: Mdm2 MdmX PPI, Gli-Sufu antag, Beta apoptosis, Shn3 3UTR inh, CSC inhib)
O=C(Nc1ccc(F)cc1)N[C@H]1CC[C@@H](CCNC(=O)c2cc(Cl)cc(Cl)c2)O[C@@H]1CO	none (no result: Mdm2 MdmX PPI, Gli-Sufu antag, Beta apoptosis, Shn3 3UTR inh, CSC inhib)
O=C(CSc1ncnc2nc[nH]c12)Nc1nnc(SCc2ccc(Cl)c(Cl)c2)s1	CSC inhib 93.5
Cc1ccccc1/C=C/c1cc[n+](C)cc1	none
O=[N+]([O-])c1ccc(Oc2cccnc2)c([N+](=O)[O-])c1	PAX8 inh HTS 64.1 (no result: Mdm2 MdmX PPI, Beta apoptosis, CSC inhib)
C[C@@H]1CN([C@H](C)CO)S(=O)(=O)c2ccc(-c3cncnc3)cc2O[C@@H]1CN(C)C(=O)C1CCCCC1	none (no result: Mdm2 MdmX PPI, Gli-Sufu antag, Beta apoptosis, Shn3 3UTR inh, CSC inhib)
Cc1ccc2c(c1)c1c3n2CCN(CCC(=O)O)C3CCC1 (stereo not drawn)	none
CC(C)C(=O)OC/C(O)=C(\C#N)c1nc2ccccc2[nH]1	none (no result: CSC inhib)
CCN(CC)CCOCCOc1cc(C)c(Cl)c(C)c1	CSC inhib 89 (no result: PAX8 inh HTS)
N#Cc1cccc(-c2ccc([C@@H]3[C@@H](CO)N4CCCCN(C(=O)Nc5ccccc5)C[C@@H]34)cc2)c1	none (no result: Mdm2 MdmX PPI, Gli-Sufu antag, Beta apoptosis, Shn3 3UTR inh, CSC inhib)
COc1ccc(NC(=O)Nc2ccc3c(c2)[C@H]2C[C@H](CC(=O)O)O[C@@H](CO)[C@H]2O3)cc1	none (no result: Mdm2 MdmX PPI, Gli-Sufu antag, Beta apoptosis, Shn3 3UTR inh, CSC inhib)
O=Nc1ccc(O)c2ncccc12	Shn3 3UTR inh 86
COc1ccccc1OCC(=O)Nc1ccc(NC(=O)COc2ccccc2OC)cc1	none
Oc1ccccc1/C=N/NC(=S)NC1CC2CC1C1C=CCC21 (stereo not drawn)	CSC inhib 100
CCN(CC)c1ccc(/C=C2/SC(=O)N(C(C)C)C2=O)o1	Shn3 3UTR inh 96 (no result: Mdm2 MdmX PPI, Beta apoptosis, CSC inhib)
COc1ccc(-c2sc3ccccc3c2C#CC2(O)CCCCC2)cc1	CSC inhib 89.0 (no result: Mdm2 MdmX PPI)
CN(C)C(=O)c1ccc(-c2ccc3c(c2)[C@H]2[C@H](CCN2C(=O)c2ccc4c(c2)OCO4)[C@@H](CO)N3)cc1	none (no result: Mdm2 MdmX PPI, Gli-Sufu antag, Beta apoptosis, Shn3 3UTR inh, CSC inhib)
COc1ccccc1N=Nc1c(C)n[nH]c1C	none
N#Cc1cccc(-c2ccc(C3[C@@H]4CN(C(=O)C5CC5)C[C@H]3N4)cc2)c1 (stereo partly drawn)	PAX8 inh HTS 98.0! (no result: Mdm2 MdmX PPI, Gli-Sufu antag, Beta apoptosis, Shn3 3UTR inh, CSC inhib)
CO[C@H]1CN(C)C(=O)c2cc(NC(=O)C3CCCC3)ccc2OC[C@@H](C)N(C)C[C@@H]1C	none (no result: Mdm2 MdmX PPI, Gli-Sufu antag, Beta apoptosis, Shn3 3UTR inh, CSC inhib)
COc1ccc(NC(=O)N(C)C[C@H]2OCCCC[C@H](C)Oc3ccc(NC(=O)Nc4cccc5ccccc45)cc3C(=O)N([C@H](C)CO)C[C@H]2C)cc1	none (no result: Mdm2 MdmX PPI, Gli-Sufu antag, Beta apoptosis, Shn3 3UTR inh, CSC inhib)
O=C(C[C@@H]1CC[C@H](NS(=O)(=O)c2ccccc2)[C@H](CO)O1)NCCN1CCCCC1	none (no result: Mdm2 MdmX PPI, Gli-Sufu antag, Beta apoptosis, Shn3 3UTR inh, CSC inhib)
COc1ccc(-c2cc3c(=O)n(CC(=O)NCc4cccnc4)nc(C)n3n2)cc1	none
Cc1ccc(S(=O)(=O)N2CCCCC2c2cccnc2)c(C)c1C (stereo not drawn)	Beta apoptosis 97.6
COc1ccc(S(=O)(=O)N(C)C[C@@H]2Oc3ccc(NS(=O)(=O)c4ccccc4)cc3CC(=O)N([C@H](C)CO)C[C@@H]2C)cc1	none (no result: Mdm2 MdmX PPI, Gli-Sufu antag, Beta apoptosis, Shn3 3UTR inh, CSC inhib)
NC(=O)CC(NC(=O)Cc1ccc(Br)cc1)c1ccc(NC2CCCCCC2)c([N+](=O)[O-])c1 (stereo not drawn)	CSC inhib 76
